Compound activity from PubChem.
Most compounds without a hit are left out; they make up all but 9% or so of the library.
G9a inh: blocks human histone lysine methyltransferase G9a. Q96KQ7. G9a H3K9 monomethylation, AlphaScreen, 2 h. Potency, µM (top dose mostly 102 µM), for the others: top-dose activity, negative = inhibition, hits mostly inhibitors. 8.8% of 350,000 active. AID 504332; also: % is scaled to controls: 0 for no effect and ±100 for the full control effect; nearly all actives have a fitted effect of over 75% in size
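AlphaScreen read-out: biotin-H3K9 peptide (500 nM) methylation by 20 nM enzyme with 20 uM SAM, 2 h at room temperature after 15 min compound preincubation; anti-monomethyl H3K9 antibody plus donor/acceptor beads, 10 min dark.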
PLK1 PBD inh: blocks phosphopeptide binding to human PLK1 polo-box domain; P53350; Plk1 PBD binding of FITC phosphopeptide, fluorescence polarization; Potency, µM, for inactives: max response, negative = inhibition, most hits filed as inhibitors; 2.8% of 360,000 active; also: series mostly up to about 57 µM; % is scaled to controls: 0 for no effect and ±100 for the full control effect; nearly all actives have a fitted effect of over 65% in size
BAZ2B block: blocks human BAZ2B. Q9UIF8. AlphaScreen BAZ2B-H3K14Ac peptide displacement. Potency, µM (titrated, usually from 114 µM), for inactives: top-dose activity change, negative = inhibition, usual class: inhibitors. 4.4% of 360,000 active; also: % is scaled to controls: 0 for no effect and ±100 for the full control effect; nearly all actives have a fitted effect of over 60% in size
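AlphaScreen displacement: compounds (up to 110uM) incubated 30 min at room temperature with a preformed 50 nM BAZ2B/50 nM biotinylated H3K14Ac peptide complex in PBS pH 7.4 with Tween-20. Donor and acceptor beads at 10 ug/mL final added, 20 min light-protected before reading.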
12-LOX inh: inhibitors of human 12S-lipoxygenase ALOX12; 1.1% of 580,000 active; purified 12hLO, xylenol orange hydroperoxide absorbance; P18054; Potency, µM (highest dose often 108 µM), for inactives: at the top dose activity change, negative = inhibition, usual class: inhibitors; AID 1671190; also: % is scaled to controls: 0 for no effect and ±100 for the full control effect
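Purified human 12hLO at 150 nM in 25 mM Hepes, 0.01% Triton X-100, pH 7.0, preincubated 15 min at room temperature with compound. Reaction started with 40 uM arachidonic acid, 30 min at room temperature. Hydroperoxide measured by Fe-xylenol orange, 573/405 nm absorbance ratio.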
HP1b chromo inh: inhibitors of HP1-beta chromodomain binding to methylated histone tails. P83916. 0.56% of 390,000 active. Potency, µM (highest dose often 114 µM), without a hit: at the top dose activity change, negative = inhibition, hits mostly inhibitors. AlphaScreen HP1-beta / biotin-H3K9me3 peptide binding; also: nearly all actives have a fitted effect of over 70% in size
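HP1-beta protein (50 nM final) preincubated 30 min at room temperature with biotinylated H3(1-18)K9me3 peptide (50 nM) in PBS pH 7.4, 0.01% Tween-20, then compound added for 30 min. AlphaScreen streptavidin donor/nickel chelate acceptor beads (10 ug/mL final), 30 min dark, luminescence read.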
JMJD2A Tudor: inhibitors of human JMJD2A Tudor domain; O75164; AlphaScreen JMJD2A-Tudor / H3K4me3 peptide binding; Potency, µM (doses to about 114 µM), for the others: at the highest dose activity change, negative = inhibition, hits mostly inhibitors; 4.4% of 390,000 active; AID 504339; also: % is scaled to controls: 0 for no effect and ±100 for the full control effect; nearly all actives have a fitted effect of over 50% in size
* marks the source's active call; other numbers are inactive results; [ ] = dose if it differs, or a comment. Calls follow the shape of the dose curve; as a rule, active = well fitted curve in the direction sought with a large enough effect; inconclusive = small, poorly fitted or top-dose-only effect, or another doubt; inactive = no such curve, though single readings can be large; an effect the other way counts as inactive or inconclusive. Potency is read from the fitted curve at half-maximal effect.

Results for Cc1cc(C(=O)CCl)c(C)n1-c1cccc(S(=O)(=O)N2CCOCC2)c1 ?
G9a inh: inconclusive; PLK1 PBD inh: 21µM*; BAZ2B block: inconclusive; 12-LOX inh: -16%; HP1b chromo inh: -9%; JMJD2A Tudor: -9%

How did CCOC(=O)N1CCN(C(=O)/C(=C/c2ccc(OC)c(OC)c2)NC(=O)c2ccccc2)CC1 do in these assays?
G9a inh: 11%[0.501 µM]; PLK1 PBD inh: -14%; BAZ2B block: 7%; 12-LOX inh: -11%; HP1b chromo inh: 12%; JMJD2A Tudor: -9%[57.1 µM]

What do the screens show for `O=C(O)Cn1nnnc1-c1ccc(F)cc1`?
G9a inh: inconclusive; PLK1 PBD inh: -22%; BAZ2B block: 6%; 12-LOX inh: inconclusive; HP1b chromo inh: 18%; JMJD2A Tudor: -12%

How did C/C(=N\NC(=O)COc1ccc(C(C)(C)C)cc1)c1ccc(N2CCOCC2)cc1 do in these assays?
G9a inh: 10µM*; PLK1 PBD inh: 8%; BAZ2B block: -23%; 12-LOX inh: 8%; HP1b chromo inh: 28%; JMJD2A Tudor: -20%

Results for O=S(=O)(c1ccc(F)cc1)N1CCC(c2nc3ccccc3[nH]2)CC1 ?
G9a inh: 3%; PLK1 PBD inh: -4%; BAZ2B block: -18%; 12-LOX inh: 1%; HP1b chromo inh: 41%; JMJD2A Tudor: -4%

Results for CN1CCN(CC(=O)N2CCn3c4c(c5cc(C6CCCCC6)ccc53)CCCC42)CC1 (stereo not drawn) ?
G9a inh: inconclusive; PLK1 PBD inh: -4%; BAZ2B block: 35µM*; HP1b chromo inh: inconclusive; JMJD2A Tudor: 40µM*

What do the screens show for `O=C(CSc1nnc(-c2ccccc2)o1)Nc1ccccc1F`?
G9a inh: 6%[59 µM]; PLK1 PBD inh: 21µM*; BAZ2B block: 14%; 12-LOX inh: 386%; HP1b chromo inh: 17%; JMJD2A Tudor: inconclusive

What do the screens show for `CC1Cc2nc(SCC(=O)N3CCCc4ccccc43)n(C)c(=O)c2S1` (stereo not drawn)?
G9a inh: 3%[59 µM]; PLK1 PBD inh: -18%; BAZ2B block: 0%; 12-LOX inh: inconclusive; HP1b chromo inh: 30%; JMJD2A Tudor: -25%

How did Cn1c(=N)n(CC(=O)c2ccc(F)cc2)c2ccccc21 do in these assays?
G9a inh: -17%; PLK1 PBD inh: -2%; BAZ2B block: -8%; 12-LOX inh: -48%; HP1b chromo inh: 19%; JMJD2A Tudor: -6%

Results for COc1ccc(CCNC(=O)CSc2nnc(Cc3csc(N)n3)n2C)cc1OC ?
G9a inh: 23%[59 µM]; PLK1 PBD inh: -7%; BAZ2B block: 22µM*; 12-LOX inh: -9%; HP1b chromo inh: 26%; JMJD2A Tudor: 50µM*

How did COc1ccc(NC(=S)NC(NC(C)=O)C(Cl)(Cl)Cl)c([N+](=O)[O-])c1 (stereo not drawn) do in these assays?
G9a inh: 11µM*; PLK1 PBD inh: 24µM*; BAZ2B block: -6%; 12-LOX inh: inconclusive; HP1b chromo inh: inconclusive; JMJD2A Tudor: -26%

Results for COc1ccc(-c2cc(-c3cnn(C)c3)cn3cncc23)cn1 ?
12-LOX inh: -1%[176 µM]

What do the screens show for `O=C(NNS(=O)(=O)c1ccc([N+](=O)[O-])cc1)C(=O)Nc1cccc(C(=O)O)c1`?
G9a inh: 8.9µM*; PLK1 PBD inh: inconclusive; BAZ2B block: 56µM*; 12-LOX inh: inconclusive; HP1b chromo inh: 37%; JMJD2A Tudor: inconclusive

Results for CC#Cc1cc2c(cc1O)CCC1C2CCC2(C)C(O)CCC12 (stereo not drawn) ?
PLK1 PBD inh: -16%; 12-LOX inh: 45µM*; HP1b chromo inh: inconclusive; JMJD2A Tudor: 79µM*

What do the screens show for `Cc1ccc(N(C(=O)CS(=O)CC(=O)Nc2ccc(F)cc2)C(C)C(=O)NC(C)(C)C)cc1` (stereo not drawn)?
G9a inh: 71µM*; PLK1 PBD inh: -12%; BAZ2B block: 0%; 12-LOX inh: -27%; HP1b chromo inh: 15%; JMJD2A Tudor: 2%

What do the screens show for `O=C(Nc1ccc(C(=O)NCc2ccccc2)cc1)C1=CSCCO1`?
G9a inh: -4%; PLK1 PBD inh: -1%; BAZ2B block: 0%; 12-LOX inh: -3%; HP1b chromo inh: 14%[57 µM]; JMJD2A Tudor: 7%

What do the screens show for `Cc1cc(C(=O)COc2ccc(C#N)cc2)c(C)n1-c1ccc2c(c1)OCO2`?
G9a inh: 9%[59 µM]; PLK1 PBD inh: -7%; BAZ2B block: -9%; 12-LOX inh: 7%; HP1b chromo inh: 10%; JMJD2A Tudor: 2%
